Bioassay records from PubChem BioAssay.
PP5 primary: inhibitors of human protein phosphatase 5 (PP5); hit rate 0.18% among 320,000; inhibition, % at 6.7 µM; P53041; purified PP5c, OMFP substrate fluorescence;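 active = inhibition above the campaign's mean inhibition across all tested compounds plus 3 SD, cut at about 9.5% in these data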;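 also: 0% = DMSO only and 100% = 100 µM cantharidin control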
PAFAH1B2 inh: PAFAH1B2 (human) inhibition; recombinant PAFAH1B2, FP-rhodamine activity probe, fluorescence polarization; inhibition, % at 3.39 µM; hit rate 1.2% among 340,000;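 active = inhibition above the mean of all tested compounds plus 3 SD, cut at about 24% in these data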;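 also: 0% = enzyme with DMSO and 100% = wells lacking PAFAH1B2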
Target sequence (P68402 whole entry, looked up): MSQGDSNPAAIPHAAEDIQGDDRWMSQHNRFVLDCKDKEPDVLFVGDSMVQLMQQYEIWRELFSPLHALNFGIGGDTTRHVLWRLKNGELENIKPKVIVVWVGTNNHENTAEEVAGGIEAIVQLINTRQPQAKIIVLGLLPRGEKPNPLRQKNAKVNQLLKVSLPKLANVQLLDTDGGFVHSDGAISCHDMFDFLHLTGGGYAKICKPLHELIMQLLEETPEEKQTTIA
PAFAH1B3 FP inh: PAFAH1B3 (human) inhibition | Q15102 | recombinant PAFAH1B3, FP-rhodamine probe, fluorescence polarization | inhibition, % at 3.39 µM | hit rate 0.28% among 340,000 | AID 492972;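 active = inhibition above the screen-wide average of all tested compounds plus 3 SD, cut at about 25% in these data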;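 also: 0% = enzyme with DMSO only and 100% = wells lacking PAFAH1B3 protein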
Target sequence (Q15102 whole entry, looked up): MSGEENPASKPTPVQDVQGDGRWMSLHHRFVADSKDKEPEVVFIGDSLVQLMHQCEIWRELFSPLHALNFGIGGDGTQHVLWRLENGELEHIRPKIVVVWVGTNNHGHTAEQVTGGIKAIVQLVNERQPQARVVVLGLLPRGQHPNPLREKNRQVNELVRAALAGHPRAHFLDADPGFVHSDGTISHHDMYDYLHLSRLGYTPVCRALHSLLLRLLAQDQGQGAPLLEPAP
pPAFAH FP inh: pPAFAH (human) enzyme inhibition. recombinant pPAFAH, FP-rhodamine probe fluorescence polarization. inhibition, % at 3.39 µM. AID 463082. hit rate 1.5% among 330,000. Q13093;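 active = inhibition above the mean inhibition across the screen plus 3 SD, cut at about 25% in these data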;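 also: inhibitors block binding of the rhodamine activity-based probe so polarization drops; 0% = enzyme with DMSO and 100% = wells lacking pPAFAH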
PP1 counter: blocks human PP1-alpha phosphatase, a PP5 counter-screen | inhibition, % at 6.7 µM | hit rate 0.9% among 320,000 | purified PP1alpha, OMFP fluorescence | P62136;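 active = inhibition above the mean inhibition of all tested compounds plus 3 SD, computed separately for each screening campaign, cut at about 15% in these data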
PAFAH2 FP inh: PAFAH2 (human) inhibition | Q99487 | hit rate 0.99% among 340,000 | inhibition, % at 3.39 µM | recombinant PAFAH2, FP-rhodamine activity probe, fluorescence polarization;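 active = inhibition above the mean over all tested compounds plus 3 SD, cut at about 30% in these data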;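 also: inhibitors block probe labeling of enzyme so polarization drops; 0% = enzyme with DMSO and 100% = wells lacking PAFAH2 protein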
* marks the source's active call; other numbers are inactive results; x = no result shown. Sampled rows, rich in hits. Any-hit rate of the full collection: about 3.4%.

SMILES | PP5 primary | PAFAH1B2 inh | PAFAH1B3 FP inh | pPAFAH FP inh | PP1 counter | PAFAH2 FP inh
CCCCC[C@@H]1C=C(C(=O)O)[C@H](c2ccc(F)cc2)N1S(=O)(=O)c1ccc(C)cc1 | x | 25* | 6 | -1 | x | 15
CN(C)c1ccc(Cc2cc3c(O)ccc(O)c3cc(Cc3ccc(N(C)C)cc3)c2=O)cc1 | x | 18 | 34* | x | x | 39*
N#CC1=C(SCc2ccccc2)NC(=O)CC1c1ccc(O)cc1 (stereo not drawn) | 3 | 7 | -10 | 26* | 1 | 1
CN(C)c1ccc(N2C(=O)CC(Nc3ccc(N4CCOCC4)cc3)C2=O)cc1 (stereo not drawn) | 2 | -1 | -8 | 7 | 0 | 6
COc1ccccc1NC(=O)COC(=O)C12CC3CC(CC(Br)(C3)C1)C2 | x | 30* | 16 | 3 | x | 0
c1ccc(-c2nc(-c3ccco3)n3ccccc23)cc1 | -2 | 3 | 3 | 25* | 1 | 1
S=C(NCc1ccco1)Nc1ccccc1Cl | 2 | -1 | -2 | 5 | -1 | -4
Cc1ccc(CCNC(=O)C2CCCN(S(=O)(=O)c3c(C)noc3/C=C/N(C)C)C2)cc1 (stereo not drawn) | -1 | 36* | 3 | 11 | 7 | 7
CCCCC1=CC2=CC(=O)C(C)(OC(=O)c3ccc(Cl)nc3)C(=O)C2=CO1 (stereo not drawn) | 0 | x | x | 53* | 2 | x
O=C(Nc1ccccn1)c1ccc(S(=O)(=O)c2ccc(Cl)cc2)cc1 | 0 | 24* | 1 | 1 | 4 | -4
Cc1cc(C)n(Cc2ccc(C(=O)O)cc2)n1 | 0 | 3 | 4 | 1 | -3 | 5
Cc1ccccc1C1C(C#N)=C2N=C(N)c3c(sc4c3CCCCC4)N2C2=C1C(=O)CC(C)(C)C2 (stereo not drawn) | 3 | 2 | 4 | 9 | 15* | 22
CNc1nc(-c2ccccc2)nc(-c2ccc(OC)cc2)c1C#N | 0 | 2 | 2 | -1 | -2 | -3
CCCSC(=S)c1c(C)[nH]n(-c2ccccc2)c1=O | 3 | 9 | 3 | 8 | -3 | 10
CCN(CC)CC(C)CNC(=O)C1(O)c2ccccc2NC(=O)N1c1ccc(Cl)c(Cl)c1 (stereo not drawn) | 2 | 1 | 0 | 4 | 15* | 5
O=C(CNCCC1=CCCCC1)Nc1ccc(N2CCCCCC2)cc1 | 5 | 8 | -2 | 32* | 8 | 11
Clc1ccc(Cn2ncc3c(NCCN4CCOCC4)ncnc32)cc1 | 3 | 10 | 7 | -1 | -7 | -8
COC(=O)c1ccc(/C(O)=C(\C#N)c2nc3ccccc3s2)cc1 | 0 | 23 | 4 | 9 | -3 | 8
COC(=O)C1=C(C)NC(=S)NC1/C=C/c1ccccc1 (stereo not drawn) | -2 | 5 | -4 | 5 | 4 | 10
CCOC(=O)N/N=C/c1ccc(OCCSc2ccc(Cl)cc2)c(OC)c1 | 5 | 18 | 3 | 34* | 2 | 1
CCN(CC)c1ccc(/C=C2\C(=O)c3ccc(C(=O)O)cc3C2=O)cc1 | -2 | 1 | -20 | 28* | -7 | 20
CCCCCCCCNC(=O)CC(NS(=O)(=O)c1ccc(NC(C)=O)cc1)C(C)C (stereo not drawn) | 3 | 7 | 13 | 32* | -3 | 2
Fc1ccc(CNC(=S)NC2CCCC2)cc1 | 1 | 3 | 8 | -3 | -2 | -1
O=c1cc(CSc2ccccc2)[nH]c2ccccc12 | 0 | 9 | -11 | 1 | 2 | 0
CCCc1c(C(=O)N/N=C/c2ccco2)nnn1-c1nonc1N | 4 | 9 | 7 | 3 | 0 | -6
SMILES | PP5 primary | PAFAH1B2 inh | PAFAH1B3 FP inh | pPAFAH FP inh | PP1 counter | PAFAH2 FP inh
C(=N\n1cnnc1)/c1cccc(OCCOc2ccccc2)c1 | 2 | 28* | 3 | 1 | 1 | 4
Nc1cc(S(=O)(=O)O)cc2ccc(S(=O)(=O)O)cc12 | x | 5 | 15 | x | x | 1
Cc1ccc(S(=O)(=O)N=Nc2c(O)[nH]c3ccccc23)cc1 | 1 | 7 | 8 | -3 | 0 | 4
Cc1ccc(S(=O)(=O)CCC(=O)NCCN2C(=O)S/C(=C/c3ccc(F)cc3)C2=O)cc1 | 2 | 33* | 4 | 5 | 3 | 6
Cc1ccc(/C(N)=N/OC(=O)CCc2ccccc2)cc1 | 0 | 9 | 2 | 4 | 6 | 3
Cn1cc(C(=O)c2cccc(Cl)c2Cl)cc1C(=O)O | 2 | 1 | 2 | 4 | 0 | 4
CCS(=O)(=O)N1CCCC(C(=O)NCCCN2CCCC2=O)C1 (stereo not drawn) | 0 | -1 | -1 | 3 | -1 | -8
